This passage reports binding signal results from paper PMC5700166.

Experiment [1] has as its target T1, GST-Nv-NF-kB (Ser allele) (Nematostella vectensis, UniProt A7UNT2 2-411).
T1 sequence: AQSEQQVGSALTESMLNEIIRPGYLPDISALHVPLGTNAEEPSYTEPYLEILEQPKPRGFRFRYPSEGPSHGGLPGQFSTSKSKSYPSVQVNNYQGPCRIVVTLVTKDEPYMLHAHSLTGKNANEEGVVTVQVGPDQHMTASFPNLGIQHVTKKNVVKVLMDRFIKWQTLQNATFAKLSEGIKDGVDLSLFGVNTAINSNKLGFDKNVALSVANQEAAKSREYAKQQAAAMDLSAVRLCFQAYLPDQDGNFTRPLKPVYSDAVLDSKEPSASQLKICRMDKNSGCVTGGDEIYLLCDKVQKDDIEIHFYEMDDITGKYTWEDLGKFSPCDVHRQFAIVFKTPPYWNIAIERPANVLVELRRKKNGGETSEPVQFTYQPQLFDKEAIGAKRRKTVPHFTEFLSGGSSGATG
Kind of experiment: protein-binding microarray (PBM); PBM: ~300 nM protein, 6 mM HEPES pH 7.8, 80 mM KCl, 0.5 mM EDTA, 0.5 mM EGTA, 6% glycerol, 35 ng/ul poly-dIdC, 1% milk, 1 h, room temperature; Ap Aiptasia and Nv Nematostella (sea anemones) / Co Capsaspora / Aq Amphimedon (sponge) / Dm Drosophila / Hu human; RHD is the Rel homology domain; high values mean tight binding. To be noted: dsDNA, one strand shown.

A further experiment has as its target GST-Hu-p50 (Homo sapiens, UniProt P19838 7-356). The experiment is described as above. To be noted: dsDNA, one strand shown.

Sequence of GST-Hu-p50 (P19838 7-356): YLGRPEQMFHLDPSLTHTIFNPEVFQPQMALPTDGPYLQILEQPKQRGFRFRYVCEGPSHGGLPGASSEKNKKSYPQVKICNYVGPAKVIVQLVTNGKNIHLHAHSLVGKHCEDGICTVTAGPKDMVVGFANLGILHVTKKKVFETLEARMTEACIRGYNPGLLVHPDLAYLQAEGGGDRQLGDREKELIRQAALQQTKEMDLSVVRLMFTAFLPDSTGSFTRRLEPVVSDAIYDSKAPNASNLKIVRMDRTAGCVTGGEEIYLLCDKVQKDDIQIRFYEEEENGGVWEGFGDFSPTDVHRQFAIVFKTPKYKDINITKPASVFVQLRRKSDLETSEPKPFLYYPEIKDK

Turning to “CCGATTAACATCACATACTCCCCTGATGTTAATCGGGTCTTGATTCGCTTGACGCTGCTG”, the binding signal in experiment [1] is 4.25 z-score; in the experiment with GST-Hu-p50, 3.33 z-score.

As to “CCGATTAACATCAGCTTGGGAAATGATGTTAATCGGGTCTTGATTCGCTTGACGCTGCTG”, the binding signal in experiment [1] turned out to be 1.58 z-score; with GST-Hu-p50 it was 1.1 z-score.

As to “CCGATTAACATCAAGGGAGTACCTGATGTTAATCGGGTCTTGATTCGCTTGACGCTGCTG”, the figures for the binding signal (in experiment [1]; in the experiment with GST-Hu-p50) were 4.41 z-score and 2.56 z-score, respectively.

With “CCGATTAACATCAGATATTTCCCTGATGTTAATCGGGTCTTGATTCGCTTGACGCTGCTG”, the binding signal worked out at 5.36 z-score in experiment [1] and 3.91 z-score in the experiment with GST-Hu-p50.

With “CCGATTAACATCAGGGAAAACCATGATGTTAATCGGGTCTTGATTCGCTTGACGCTGCTG”, the binding signal in experiment [1] came out at 6.37 z-score; with GST-Hu-p50 it was 4.01 z-score.

As for “CCGATTAACATCAGAATCTCCCATGATGTTAATCGGGTCTTGATTCGCTTGACGCTGCTG”, the values for the binding signal (in experiment [1]; in the experiment with GST-Hu-p50) were 1.67 z-score and 2.18 z-score, respectively.

Turning to “CCGATTAACATCAAATGGGAATTTGATGTTAATCGGGTCTTGATTCGCTTGACGCTGCTG”, the values for the binding signal (in experiment [1]; with GST-Hu-p50) were 4.87 z-score and 3.42 z-score, respectively.

As to “CCGATTAACATCAGGGATCACCCTGATGTTAATCGGGTCTTGATTCGCTTGACGCTGCTG”, the binding signal in experiment [1] was 1.43 z-score; in the experiment with GST-Hu-p50, 2.48 z-score.

Take “CCGATTAACATCACCTCCGTATCTGATGTTAATCGGGTCTTGATTCGCTTGACGCTGCTG”: the binding signal in experiment [1] turned out to be 1.11 z-score; with GST-Hu-p50, 1.28 z-score.

Turning to “CCGATTAACATCAAATCTTTCCCTGATGTTAATCGGGTCTTGATTCGCTTGACGCTGCTG”, the binding signal in experiment [1] came to 6.25 z-score; in the experiment with GST-Hu-p50 it was 3.68 z-score.

As to “CCGATTAACATCACATTATCCCCTGATGTTAATCGGGTCTTGATTCGCTTGACGCTGCTG”, the binding signal in experiment [1] was 6.4 z-score; with GST-Hu-p50, 3.94 z-score.

Take “CCGATTAACATCAGATTTCTCCCTGATGTTAATCGGGTCTTGATTCGCTTGACGCTGCTG”: the figures for the binding signal (in experiment [1]; in the experiment with GST-Hu-p50) were 3.47 z-score and 1.72 z-score, respectively.

Consider “CCGATTAACATCAATATACCCCCTGATGTTAATCGGGTCTTGATTCGCTTGACGCTGCTG”, for which the binding signal amounted to 5.46 z-score in experiment [1] and 4.42 z-score with GST-Hu-p50.

Regarding “CCGATTAACATCAAAAAGTTCCCTGATGTTAATCGGGTCTTGATTCGCTTGACGCTGCTG”, the binding signal in experiment [1] was found to be 5.17 z-score; with GST-Hu-p50, 4.09 z-score.

Turning to “CCGATTAACATCACTAAATTCCCTGATGTTAATCGGGTCTTGATTCGCTTGACGCTGCTG”, the binding signal in experiment [1] came to 5.8 z-score; with GST-Hu-p50 it was 4.08 z-score.

Consider “CCGATTAACATCAGGGAAAATGATGATGTTAATCGGGTCTTGATTCGCTTGACGCTGCTG”, for which the figures for the binding signal (in experiment [1]; in the experiment with GST-Hu-p50) were 6.52 z-score and 2.44 z-score, respectively.

On to “CCGATTAACATCAGGTAATTCCATGATGTTAATCGGGTCTTGATTCGCTTGACGCTGCTG”, for which the results for the binding signal (in experiment [1]; in the experiment with GST-Hu-p50) were 3.72 z-score and 2.14 z-score, respectively.

Consider “CCGATTAACATCAGGGGTTACCCTGATGTTAATCGGGTCTTGATTCGCTTGACGCTGCTG”, for which the binding signal in experiment [1] was 4.21 z-score; with GST-Hu-p50, 3.9 z-score.

Regarding “CCGATTAACATCACCCCAGCCCCTGATGTTAATCGGGTCTTGATTCGCTTGACGCTGCTG”, the binding signal in experiment [1] is 1.91 z-score; with GST-Hu-p50, 2.68 z-score.

As for “CCGATTAACATCACGGACTTCCCTGATGTTAATCGGGTCTTGATTCGCTTGACGCTGCTG”, the binding signal in experiment [1] is 2.24 z-score; with GST-Hu-p50 it was 1.25 z-score.

For the sequence “CCGATTAACATCAGATGTCCCCCTGATGTTAATCGGGTCTTGATTCGCTTGACGCTGCTG”, the binding signal in experiment [1] stood at 4.47 z-score; in the experiment with GST-Hu-p50, 3.96 z-score.

For “CCGATTAACATCATGGGAAAAAATGATGTTAATCGGGTCTTGATTCGCTTGACGCTGCTG”, the binding signal came out at 5.03 z-score in experiment [1] and 3.83 z-score with GST-Hu-p50.

Turning to “CCGATTAACATCAAGTATTTCCCTGATGTTAATCGGGTCTTGATTCGCTTGACGCTGCTG”, the binding signal in experiment [1] came to 5.24 z-score; in the experiment with GST-Hu-p50, 3.64 z-score.

On to “CCGATTAACATCAGGACTCTCCCTGATGTTAATCGGGTCTTGATTCGCTTGACGCTGCTG”, for which the binding signal is 2.28 z-score in experiment [1] and 3.64 z-score with GST-Hu-p50.

Turning to “CCGATTAACATCAAATTCCCAGATGATGTTAATCGGGTCTTGATTCGCTTGACGCTGCTG”, the binding signal in experiment [1] was found to be 3.83 z-score; with GST-Hu-p50 it was 2.58 z-score.

Take “CCGATTAACATCAGGACAGTCCCTGATGTTAATCGGGTCTTGATTCGCTTGACGCTGCTG”: the binding signal in experiment [1] turned out to be 2.87 z-score; with GST-Hu-p50, 4.04 z-score.

On to “CCGATTAACATCAGGAAATGCCCTGATGTTAATCGGGTCTTGATTCGCTTGACGCTGCTG”, for which the binding signal turned out to be 1.15 z-score in experiment [1] and 2.89 z-score with GST-Hu-p50.

Consider “CCGATTAACATCAAAAACTCCCATGATGTTAATCGGGTCTTGATTCGCTTGACGCTGCTG”, for which the binding signal in experiment [1] is 4.52 z-score; with GST-Hu-p50, 4.38 z-score.

For “CCGATTAACATCACCGCCCCCCCTGATGTTAATCGGGTCTTGATTCGCTTGACGCTGCTG”, the binding signal in experiment [1] was 4.44 z-score; in the experiment with GST-Hu-p50, 4.53 z-score.

Turning to “CCGATTAACATCACGGTACGGGGTGATGTTAATCGGGTCTTGATTCGCTTGACGCTGCTG”, the binding signal in experiment [1] worked out at 1.3 z-score; with GST-Hu-p50, 1.71 z-score.

Take “CCGATTAACATCACAAACTTCCCTGATGTTAATCGGGTCTTGATTCGCTTGACGCTGCTG”: the binding signal in experiment [1] came to 4.44 z-score; in the experiment with GST-Hu-p50, 2.88 z-score.

As for “CCGATTAACATCAGGCCCCCCCCTGATGTTAATCGGGTCTTGATTCGCTTGACGCTGCTG”, the figures for the binding signal (in experiment [1]; with GST-Hu-p50) were 3.9 z-score and 4.51 z-score, respectively.

Consider “CCGATTAACATCAGGGAATGCCATGATGTTAATCGGGTCTTGATTCGCTTGACGCTGCTG”, for which the results for the binding signal (in experiment [1]; with GST-Hu-p50) were 2.41 z-score and 1.54 z-score, respectively.

“CCGATTAACATCAGGGGCACCCCTGATGTTAATCGGGTCTTGATTCGCTTGACGCTGCTG”: the figures for the binding signal (in experiment [1]; with GST-Hu-p50) were 2.72 z-score and 3.94 z-score, respectively.

Turning to “CCGATTAACATCACGGGGGGGACTGATGTTAATCGGGTCTTGATTCGCTTGACGCTGCTG”, the binding signal in experiment [1] was 4.38 z-score; with GST-Hu-p50 it was 4.37 z-score.

On to “CCGATTAACATCAGGACTGTCCCTGATGTTAATCGGGTCTTGATTCGCTTGACGCTGCTG”, for which the binding signal in experiment [1] was 2.57 z-score; in the experiment with GST-Hu-p50, 3.92 z-score.
